LEDGF integ inh: blocks HIV-1 LEDGF/p75-dependent DNA integration; TR-FRET IN-LEDGF/p75 DNA integration, Eu/Cy5; inhibition, % at 3.7 µM; hit rate 0.64% among 370,000; AID 743269;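 active means inhibition above the screen-wide mean plus 3 SD, cut at about 13% in these data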;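 further: signal is the Cy5 over europium emission ratio at 671 and 618 nm; 0% = plate median of compound wells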
ABHD5 PLIN5 PPI: ABHD5-PLIN5 protein interaction inhibition | Q00G26+Q8WTS1 | Split G. princeps luciferase complementation, luminescence, 4 h | inhibition, % at 4 µM | hit rate 0.78% among 360,000 | AID 602281;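 active means inhibition above the mean inhibition across every tested compound plus 3 SD, cut at about 22% in these data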;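 further: 0% = DMSO only wells and the 100% control is not disclosed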
UHRF1 binding: blocks human UHRF1 binding to methylated DNA; Q96T88; UHRF1 binding to methylated oligo, TR-FRET; inhibition, % at 4.4 µM; hit rate 0.75% among 370,000; in the data active means inhibition above about 21%;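 further: UHRF1 SRA domain binding a hemimethylated CpG hairpin DNA probe; 0% = median of test compound wells and 100% = reference inhibitor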
Target sequence (Q96T88 whole entry, looked up, the tested form may be a part): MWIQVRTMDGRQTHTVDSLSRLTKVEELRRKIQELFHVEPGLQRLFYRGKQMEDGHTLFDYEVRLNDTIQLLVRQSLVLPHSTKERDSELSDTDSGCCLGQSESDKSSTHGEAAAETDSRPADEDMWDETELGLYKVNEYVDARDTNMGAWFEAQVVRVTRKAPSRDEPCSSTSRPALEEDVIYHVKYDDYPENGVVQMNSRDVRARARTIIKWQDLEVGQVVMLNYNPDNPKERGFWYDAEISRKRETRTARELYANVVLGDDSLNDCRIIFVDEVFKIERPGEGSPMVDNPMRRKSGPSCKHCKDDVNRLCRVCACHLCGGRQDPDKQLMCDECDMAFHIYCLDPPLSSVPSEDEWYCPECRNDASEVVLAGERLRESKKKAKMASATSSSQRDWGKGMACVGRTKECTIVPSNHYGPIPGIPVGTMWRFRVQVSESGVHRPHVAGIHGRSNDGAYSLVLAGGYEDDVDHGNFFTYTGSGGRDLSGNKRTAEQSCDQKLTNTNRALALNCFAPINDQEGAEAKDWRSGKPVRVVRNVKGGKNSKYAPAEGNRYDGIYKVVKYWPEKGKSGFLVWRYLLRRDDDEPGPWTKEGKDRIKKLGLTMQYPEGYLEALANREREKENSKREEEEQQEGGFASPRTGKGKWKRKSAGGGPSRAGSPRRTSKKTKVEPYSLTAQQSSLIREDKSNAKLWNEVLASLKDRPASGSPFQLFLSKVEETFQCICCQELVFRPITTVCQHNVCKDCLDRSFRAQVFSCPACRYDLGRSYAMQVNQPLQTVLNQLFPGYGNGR
rCAG RNA binder: molecules binding r(CAG) RNA repeats; inhibition, % at 3 µM; r(CAG) RNA repeat, TO-PRO-1 dye displacement fluorescence; hit rate 1.3% among 370,000;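 active means inhibition above the plate cutoff, the mean of all test compounds on that plate plus 3 SD, cut at about 35% in these data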;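 further: 0% = DMSO alone and 100% = 100 µM mitoxantrone as full dye displacement; higher means more dye released from RNA so lower well fluorescence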
MBD2 DNA inh: MBD2-methylated oligo binding inhibition | inhibition, % at 4.4 µM | AID 686964 | TR-FRET, MBD2 binding to methylated oligonucleotide | hit rate 0.31% among 370,000 | Q9UBB5; in the data active means inhibition above about 13%
PRMT1 inh: inhibitors of human PRMT1 | inhibition, % at 2.79 µM | recombinant PRMT1, activity-based probe fluorescence polarization | hit rate 1.3% among 370,000 | Q99873 | AID 652257;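 active means inhibition above about 21% made by adding two undisclosed values, limit read from the data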
rCAG bind conf: r(CAG) RNA repeat binding, confirmation; shares compounds with rCAG RNA binder; TO-PRO-1 dye displacement fluorescence; inhibition, % at 3 µM; hit rate 70% among 4,300;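 active means inhibition above a per-plate cutoff, the mean inhibition of sample wells plus 3 SD, cut at about 35% in these data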;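 further: loss of TO-PRO-1 fluorescence as compound displaces dye from 1x1 AA loop RNA; 0% = DMSO only wells and 100% = 100 µM mitoxantrone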
dCAG dye counter: counter-screen for rCAG RNA binders: DNA CAG dye complex inhibitors; shares compounds with rCAG RNA binder; d(CAG) DNA oligo TO-PRO-1 dye displacement, fluorescence; inhibition, % at 3 µM; hit rate 94% among 4,300; AID 652068;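 active means inhibition above its plate's cutoff, the mean test-well inhibition plus 3 SD, cut at about 4.8% in these data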;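 further: 0% = DNA dye mix with DMSO and 100% = 100 µM mitoxantrone; hits displace the dye from DNA and so lower well fluorescence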
DNA CAG DR: counter-screen for rCAG binders: inhibitors of DNA CAG TO-PRO-1 complex | DNA CAG/GTC duplex TO-PRO-1 dye displacement fluorescence | shares compounds with rCAG RNA binder | AID 686960 | hit rate 20% among 250 | IC50, µM; in the data active means IC50 below about 10 µM
* hit, by the source's call; i = inactive; / = not tested or not shown. This is a sample that favours compounds with a hit; in the whole collection about 4.1% have one here.

SMILES | LEDGF integ inh | ABHD5 PLIN5 PPI | UHRF1 binding | rCAG RNA binder | MBD2 DNA inh | PRMT1 inh | rCAG bind conf | dCAG dye counter | others
Cc1c(CC(=O)O)c(=O)oc2cc(OCc3ccc(Br)cc3)ccc12 | 5 | 3 | 0 | 40* | -1 | 2 | 47* | 9.7* | DNA CAG DR=>30
O=C(CSc1nc2ccccc2c(=O)n1-c1ccc(Cl)cc1)NNC(=S)Nc1ccccc1 | 3 | / | -4 | 49* | -3 | 5 | 38* | 17*
NNC(=O)c1cccc(S(=O)(=O)Nc2cccc(C(F)(F)F)c2)c1 | 1 | -4 | 2 | 6 | -4 | -1 | / | /
COc1ccc(-c2cc(C)nc(SCc3cccc(C(=O)O)c3)n2)cc1 | 1 | 5 | 3 | 47* | 0 | 5 | 49* | 9.7* | DNA CAG DR=>30
CCOC(=O)CCCNC(=O)OC1CC2CC1[C@H]1CCCCN1[C@H]2C (some centres not stated) | -2 | / | 0 | 1 | 4 | 1 | / | /
CCc1nnc(NS(=O)(=O)c2ccc(NC(=O)c3ccc(Cl)cc3)cc2)s1 | -8 | 2 | 0 | 43* | 1 | 3 | 33 | 9.1*
CCN(CCCn1c(=S)[nH]c2ncccc2c1=O)c1ccccc1 | 2 | 4 | 2 | 2 | 2 | -2 | / | /
Cc1ccc(NS(=O)(=O)c2cccc(C(=O)NC3CCN(Cc4ccccc4)CC3)c2)cc1 | 3 | 6 | 0 | 2 | -1 | -3 | / | /
COc1ccc(-c2nc(/C=C3\C(C)=Nc4ccccc43)c(O)o2)cc1 | -3 | 12 | -2 | 52* | -3 | 1 | 35* | 20*
COc1ccc(/C=C2\SC(=O)N(CCC(=O)Nc3ccc(S(=O)(=O)Nc4nccs4)cc3)C2=O)cc1 | 0 | 2 | 0 | 80* | 0 | 2 | 79* | 45*
O=C1CCC2(CCC(c3ccccc3)CC2)N1CCO (configuration not stated) | 0 | / | -1 | 0 | -1 | -5 | / | /
COc1cccc(Cn2cc(COC(=O)NCC(C)C)nn2)c1 | -2 | / | 1 | 2 | 2 | -1 | / | /
Cc1ccc([C@@H]2CC=C(C(=O)O)CN2S(=O)(=O)c2ccccc2C)cc1 | 2 | -5 | -1 | 22 | 1 | 0 | / | /
CCn1c(SCc2ccc(C(C)(C)C)cc2)nnc1-c1ccc(C(C)(C)C)cc1 | 0 | / | -1 | -2 | -1 | 1 | / | /
CCCOc1ccc(/C=N/Nc2ccc(C(=O)O)cc2)c(OCCC)c1 | 2 | -8 | 0 | 55* | -3 | 7 | 60* | 22*
Cc1ccc([C@H]2C(C(=O)O)=C[C@@H](C(C)(C)C)N2S(=O)(=O)c2ccc(C)cc2)cc1 | 2 | -3 | 2 | 42* | 4 | 4 | 34 | 12*
NC(=O)c1ncn([C@@H]2O[C@H](C(=O)N[C@H](Cc3c[nH]c4ccccc34)C(=O)N3CCN(C(=O)C4CC4)CC3)[C@@H](O)[C@H]2O)n1 | 0 | / | -2 | 1 | -5 | 1 | / | /
CC(C)(C)N(NC(=O)Nc1cccc(F)c1)C(=O)c1ccccc1Cl | 4 | / | -4 | 4 | 4 | -1 | / | /
COc1cc(NS(=O)(=O)c2ccc(N/C=C(\C#N)c3nc4ccccc4o3)cc2)nc(OC)n1 | 1 | 2 | 1 | 68* | -2 | -2 | 67* | 31*
O=C(N[C@@H](Cc1cccnc1)C(=O)N1CCC[C@H]1C(=O)NCCc1ccccc1Cl)c1cccs1 | 4 | / | 0 | 0 | 0 | 0 | / | /
C=CCN=C1NC(c2ccccc2C(F)(F)F)C(C(=O)OC)=C(C)N1Cc1cccc(C(F)(F)F)c1 (configuration not stated) | -1 | / | -2 | -1 | 2 | -1 | / | /
O=C(Nc1ccc([N+](=O)[O-])cc1)Nc1nc(-c2ccc(Cl)s2)cs1 | 4 | -7 | 10 | 51* | 6 | -1 | 68* | 48*
Cc1cc(/C=C2\C(=N)N3N=C(c4ccco4)SC3=NC2=O)c(C)n1Cc1ccccc1 | 1 | 0 | 0 | 59* | 1 | 0 | 69* | 30* | DNA CAG DR=i
Cc1ccccc1/C=C/C12NC(=O)CN1c1ccccc1C2(C)C (configuration not stated) | -3 | 0 | -2 | 1 | -2 | 0 | / | /
Cc1ccc(-c2cc(C(=O)Nc3ccc(S(=O)(=O)Nc4ncccn4)cc3)[nH]n2)c(O)c1C | 1 | 7 | 1 | 61* | -1 | -5 | 53* | 19*
SMILES | LEDGF integ inh | ABHD5 PLIN5 PPI | UHRF1 binding | rCAG RNA binder | MBD2 DNA inh | PRMT1 inh | rCAG bind conf | dCAG dye counter | others
COc1ccc(C(=O)OCC(=O)c2ccc3c(c2)NC(=O)CO3)cc1[N+](=O)[O-] | 4 | 1 | 1 | 0 | 0 | 1 | / | /
COc1cc(NS(=O)(=O)c2ccc(NC(=O)COc3ccccc3Cl)cc2)nc(OC)n1 | 1 | / | -1 | 65* | -3 | 0 | 38* | 12*
COc1ccc(C(=O)O)cc1S(=O)(=O)Nc1cccc(C(F)(F)F)c1 | 1 | 3 | -4 | 2 | -2 | 1 | / | /
CC1=C[C@@H]2[C@H]3C(=O)N(Cc4ccccc4)C(=O)[C@H]3[C@@H]1[C@@H]1O[C@@]3(C(=O)N(C)c4ccccc43)C3=C(CCCC3=O)N21 | 3 | / | 1 | 4 | 0 | -4 | / | /
O=C(OCC#CCSc1nnc(-c2c[nH]c3ccccc23)o1)c1ccc(F)cc1 | -2 | / | -2 | / | -3 | 1 | / | /
CCC(C)(C)C1CCc2c(sc(NC(=O)c3ccccc3C(=O)O)c2C#N)C1 (configuration not stated) | 3 | 0 | 5 | 91* | 2 | 2 | 84* | 56*
COc1ccc(C(=O)O)cc1NC(=S)NC(=O)c1ccc(-c2ccc(Cl)cc2)o1 | 3 | 0 | -2 | 40* | -3 | 16 | 72* | 32* | DNA CAG DR=7.7*
COc1cc(/C=N/Nc2ccc(Cl)c(C(=O)O)c2)ccc1OC(=O)c1cccs1 | -3 | 0 | 2 | 54* | 0 | 13 | 69* | 30*
O=S(=O)(Nc1ccc(-c2nc3cccnc3s2)cc1)c1ccc(Cl)s1 | 0 | 4 | -2 | 66* | 4 | 4 | 71* | 32* | DNA CAG DR=i
COc1cc(O)c(C(CC(=O)N2CCC(C)CC2)c2ccc3c(c2)OCO3)c(OC)c1 (configuration not stated) | -2 | / | 2 | / | 0 | 4 | / | /
CCSc1nsc(NC(=O)Nc2cccc(F)c2)n1 | 5 | -16 | 3 | 63* | 1 | -1 | 16 | 17*
Cc1csc(NC(=O)CSCC(=O)O)c1-c1nc2ccccc2s1 | 4 | -2 | -2 | 44* | -2 | 2 | 57* | 19*

Assay outcomes: PubChem BioAssay, The Scripps Research Institute Molecular Screening Center
